Laboratory results as given in PubChem BioAssay AID1159580 (chemical genetic matrix, 2015).
The campaign covered roughly 5,500 compounds. About 2,000 (36%) were called active. Another 18% or so got no clear call; they are omitted. Rule as the data show it: active = normalized growth mostly below about 0.91 (no sharp cut-off); inconclusive = no clear call, values can overlap the other calls; inactive = mostly above about 0.92. The list shows a part of the results.

Experiment: chemical genetic growth profiling, strain panel (AID 1159580);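 also: tested at 20 µM; growth read once vehicle control cultures reached saturation at 30 °C; 1 = growth at the plate median or of vehicle wells; lower values mean less growth of the strain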
Conditions: growth OD

Measured: normalized growth

CC1Cc2ccccc2N1NC(=O)c1ccc(Cl)c(S(N)(=O)=O)c1 (centres undefined)
inactive: S. cerevisiae deletion strains, locus YJR043C, strain POL32, hits give low values 1.02 | S. cerevisiae deletion strains, locus YJR066W, strain TOR1, hits give low values 0.94 | S. cerevisiae deletion strains, locus YJR075W, strain HOC1, hits give low values 1.01 | S. cerevisiae deletion strains, locus YKL009W, strain mrt4, hits give low values 1.01 | S. cerevisiae deletion strains, locus YKL068W, hits give low values 0.994 | S. cerevisiae deletion strains, locus YKL085W, strain MDH1 (second series), hits give low values 0.988 | S. cerevisiae deletion strains, locus YKL085W, strain MDH1, hits give low values 0.988 | S. cerevisiae deletion strains, locus YKL160W, strain elf1, hits give low values 0.991 | S. cerevisiae deletion strains, locus YKR001C, strain vps1, hits give low values 1.01 | S. cerevisiae deletion strains, locus YKR026C, strain gcn3, hits give low values 0.997 | S. cerevisiae deletion strains, locus YKR091W, strain srl3, hits give low values 0.997 | S. cerevisiae deletion strains, locus YLL001W, strain dnm1, hits give low values 0.994 | S. cerevisiae deletion strains, locus YLL026W, hits give low values 0.999 | S. cerevisiae deletion strains, locus YLL041C, strain sdh2, hits give low values 0.998 | S. cerevisiae deletion strains, locus YLR027C, strain aat2, hits give low values 1 | S. cerevisiae deletion strains, locus YLR039C, strain RIC1, hits give low values 1.03 | S. cerevisiae deletion strains, locus YLR058C, strain SHM2, hits give low values 1.01 | S. cerevisiae deletion strains, locus YLR102C, strain apc9, hits give low values 0.989 | S. cerevisiae deletion strains, locus YLR113W, strain HOG1, hits give low values 1 | S. cerevisiae deletion strains, locus YLR221C, strain rsa3, hits give low values 0.989 | S. cerevisiae deletion strains, locus YLR258W, strain gsy2, hits give low values 1.01 | S. cerevisiae deletion strains, locus YLR262C, strain YPT6 (second series), hits give low values 0.996 | S. cerevisiae deletion strains, locus YLR262C, strain YPT6, hits give low values 1.04 | S. cerevisiae deletion strains, locus YLR268W, strain sec22, hits give low values 1.03 | S. cerevisiae deletion strains, locus YLR320W, strain mms22, hits give low values 1 | S. cerevisiae deletion strains, locus YLR330W, strain CHS5, hits give low values 1.01 | S. cerevisiae deletion strains, locus YLR342W, strain FKS1 (second series), hits give low values 1.01 | S. cerevisiae deletion strains, locus YLR342W, strain FKS1, hits give low values 0.999 | S. cerevisiae deletion strains, locus YLR357W, strain rsc2, hits give low values 1.03 | S. cerevisiae deletion strains, locus YLR370C, strain arc18, hits give low values 1.01 | S. cerevisiae deletion strains, locus YLR371W, strain rom2, hits give low values 0.99 | S. cerevisiae deletion strains, locus YLR384C, strain iki3, hits give low values 1.01 | S. cerevisiae deletion strains, locus YLR418C, strain cdc73, hits give low values 0.989 | S. cerevisiae deletion strains, locus YML016C, strain PPZ1, hits give low values 1.01 | S. cerevisiae deletion strains, locus YML032C, strain rad52, hits give low values 0.994 | S. cerevisiae deletion strains, locus YML120C, strain ndi1, hits give low values 0.987 | S. cerevisiae deletion strains, locus YML124C, strain tub3, hits give low values 0.999 | S. cerevisiae deletion strains, locus YMR058W, strain fet3, hits give low values 1.01 | S. cerevisiae deletion strains, locus YMR078C, strain ctf18, hits give low values 0.994 | S. cerevisiae deletion strains, locus YMR125W, strain sto1, hits give low values 1.01 | S. cerevisiae deletion strains, locus YMR129W, hits give low values 1.01 | S. cerevisiae deletion strains, locus YMR205C, strain PFK2, hits give low values 0.985 | S. cerevisiae deletion strains, locus YMR223W, strain ubp8, hits give low values 0.977 | S. cerevisiae deletion strains, locus YMR231W, strain pep5, hits give low values 1 | S. cerevisiae deletion strains, locus YMR263W, strain SAP30, hits give low values 1.02 | S. cerevisiae deletion strains, locus YMR307W, strain GAS1, hits give low values 1.04 | S. cerevisiae deletion strains, locus YNL067W, strain RPL9B, hits give low values 1.01 | S. cerevisiae deletion strains, locus YNL071W, strain lat1, hits give low values 1.01 | S. cerevisiae deletion strains, locus YNL183C, strain NPR1, hits give low values 0.958 | S. cerevisiae deletion strains, locus YNL209W, strain ssb2, hits give low values 1 | S. cerevisiae deletion strains, locus YNL233W, strain BNI4, hits give low values 1.01 | S. cerevisiae deletion strains, locus YNL248C, strain rpa49, hits give low values 0.989 | S. cerevisiae deletion strains, locus YNL250W, strain rad50, hits give low values 0.984 | S. cerevisiae deletion strains, locus YNL271C, strain bni1, hits give low values 0.995 | S. cerevisiae deletion strains, locus YNL298W, strain CLA4, hits give low values 0.995 | S. cerevisiae deletion strains, locus YNL307C, strain MCK1, hits give low values 0.996 | S. cerevisiae deletion strains, locus YNL322C, strain KRE1 (second series), hits give low values 0.997 | S. cerevisiae deletion strains, locus YNR049C, strain mso1, hits give low values 1 | S. cerevisiae deletion strains, locus YNR052C, strain pop2, hits give low values 0.991 | S. cerevisiae deletion strains, locus YOL006C, strain TOP1, hits give low values 1.01 | S. cerevisiae deletion strains, locus YOL012C, strain htz1 0.983 | S. cerevisiae deletion strains, locus YOL147C, strain pex11, hits give low values 1 | S. cerevisiae deletion strains, locus YOR001W, strain rrp6, hits give low values 0.975 | S. cerevisiae deletion strains, locus YOR061W, strain CKA2, hits give low values 1.02 | S. cerevisiae deletion strains, locus YOR069W, strain VPS5, hits give low values 1.01 | S. cerevisiae deletion strains, locus YOR070C, strain gyp1, hits give low values 1 | S. cerevisiae deletion strains, locus YOR080W, strain dia2, hits give low values 1 | S. cerevisiae deletion strains, locus YOR083W, strain WHI5, hits give low values 0.983 | S. cerevisiae deletion strains, locus YOR106W, strain vam3, hits give low values 0.981 | S. cerevisiae deletion strains, locus YOR136W, strain idh2, hits give low values 0.992 | S. cerevisiae deletion strains, locus YOR144C, strain elg1, hits give low values 0.998 | S. cerevisiae deletion strains, locus YOR184W, strain ser1, hits give low values 0.982 | S. cerevisiae deletion strains, locus YOR231W, strain MKK1, hits give low values 0.971 | S. cerevisiae deletion strains, locus YOR265W, strain rbl2, hits give low values 1.02 | S. cerevisiae deletion strains, locus YOR270C, strain vph1, hits give low values 0.997 | S. cerevisiae deletion strains, locus YOR290C, strain snf2, hits give low values 0.952 | S. cerevisiae deletion strains, locus YOR316C, strain cot1, hits give low values 0.994 | S. cerevisiae deletion strains, locus YPL051W, strain arl3, hits give low values 0.993 | S. cerevisiae deletion strains, locus YPL055C, strain LGE1, hits give low values 1 | S. cerevisiae deletion strains, locus YPL078C, strain atp4, hits give low values 0.984 | S. cerevisiae deletion strains, locus YPL106C, strain sse1, hits give low values 0.994 | S. cerevisiae deletion strains, locus YPL240C, strain hsp82, hits give low values 1.01 | S. cerevisiae deletion strains, locus YPL256C, strain CLN2, hits give low values 0.998 | S. cerevisiae deletion strains, locus YPR119W, strain clb2, hits give low values 0.991 | S. cerevisiae deletion strains, locus YPR141C, strain kar3, hits give low values 0.998 | S. cerevisiae deletion strains, locus YPR163C, strain tif3, hits give low values 1 | S. cerevisiae deletion strains, locus YPR167C, strain met16, hits give low values 0.997 | S. cerevisiae deletion strains, strain wtn01, hits give low values 1.02 | S. cerevisiae strains, strain wild type, hits give low values 1.01
